Records with an inconclusive call do not appear. Entries that show only a call come without a potency. Calls of active or inactive are those of the source. Unless noted, calls follow the shape of the dose curve; as a rule, active = well fitted curve in the direction sought with a large enough effect; inconclusive = small, poorly fitted or top-dose-only effect, or another doubt; inactive = no such curve, though single readings can be large; an effect the other way counts as inactive or inconclusive. Residues, ends and D or L forms follow the SMILES beside them.
Key:
[1] = target: Glucocorticoid receptor (Homo sapiens) (UniProt P04150); assay: GR-GFP Redistribution (AID 450;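 active = compounds whose dose series gives a full or clear partial fitted curve of increased nuclear translocation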; also: potency is read from the fitted curve at half-maximal effect); conditions: U2OS GR-GFP nuclear translocation, laser cytometry, 2 h
Chain of Glucocorticoid receptor (Homo sapiens) (P04150 whole entry, looked up, the tested form may be a part): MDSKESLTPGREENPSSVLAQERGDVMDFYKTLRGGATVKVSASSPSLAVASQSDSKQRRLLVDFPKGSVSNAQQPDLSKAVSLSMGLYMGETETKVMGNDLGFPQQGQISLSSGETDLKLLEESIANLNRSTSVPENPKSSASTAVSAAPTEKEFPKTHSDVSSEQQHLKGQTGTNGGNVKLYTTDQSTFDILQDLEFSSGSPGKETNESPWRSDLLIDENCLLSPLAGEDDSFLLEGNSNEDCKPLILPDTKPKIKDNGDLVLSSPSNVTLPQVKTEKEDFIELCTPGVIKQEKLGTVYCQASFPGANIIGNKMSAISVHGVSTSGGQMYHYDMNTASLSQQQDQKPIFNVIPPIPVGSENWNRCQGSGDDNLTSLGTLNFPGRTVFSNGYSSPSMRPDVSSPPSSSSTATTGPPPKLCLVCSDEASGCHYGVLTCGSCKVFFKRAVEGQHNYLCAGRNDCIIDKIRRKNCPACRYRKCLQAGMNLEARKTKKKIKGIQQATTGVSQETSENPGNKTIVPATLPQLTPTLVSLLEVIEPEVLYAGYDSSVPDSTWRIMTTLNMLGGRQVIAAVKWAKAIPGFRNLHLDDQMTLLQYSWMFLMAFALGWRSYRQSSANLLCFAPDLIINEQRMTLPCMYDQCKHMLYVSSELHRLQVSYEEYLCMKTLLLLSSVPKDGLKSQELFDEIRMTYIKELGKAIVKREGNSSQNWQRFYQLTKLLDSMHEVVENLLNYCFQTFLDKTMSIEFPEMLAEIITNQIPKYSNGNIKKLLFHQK

[2] = target: Glucocorticoid receptor (Homo sapiens) (UniProt P04150); assay: GR-EFC Redistribution (AID 451; calls by dose curve; also: potency is read from the fitted curve at half-maximal effect); conditions: CHO-K1 GR-EFC translocation, beta-gal luminescence, 2 h
How it was run: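 CHO-K1 cells expressing nuclear EA and GR-ED fragments of b-gal; compounds titrated up to 46 uM final, 2 h at 37 C. GR nuclear translocation read as complemented b-gal luminescence after 1 h RT detection.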

[3] = target: Mitogen-activated protein kinase 10 (Mus musculus) (UniProt Q61831); assay: JNK3 AlphaScreen Assay (AID 530; active = well fitted curve in either direction with a large enough effect, not every such curve was filed as active;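 also: kinase came from lysate of stimulated human HepG2 cells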; also: potency is read from the fitted curve at half-maximal effect;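 as to activity change, negative = inhibition: signal reports phosphorylation of biotinylated GST-cJun 1-79 at Ser73 with 10 µM ATP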); conditions: JNK3 lysate, c-Jun phosphorylation; series mostly up to 57.1 µM
How it was run: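 Pre-activated (IL-1β/TNFα) JNK3 in HepG2 lysates phosphorylates biotin-GST-cJun(1-79), 10 uM ATP; anti-phospho-cJun(Ser73) AlphaScreen read at room temperature, pH 7.6 Tris buffer. Compounds pre-incubated 15 min as titrations.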

[4] = qHTS Assay for Lipid Storage Modulators (AID 1519; calls by dose curve); conditions: Drosophila S3 cells, BODIPY lipid droplet/cell ratio, laser cytometry, cells loaded with oleic acid; for activity change, negative = inhibition: at 57.5 µM (top of the series)
How it was run: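 Cells seeded at 5,000 per well were treated with compounds over a concentration series and loaded with oleic acid (400 uM, as added). Lipid droplet fluorescence (488 nm excitation, 500-530 nm channel) was read by laser-scanning cytometry and normalized to 20 uM Triacsin C.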

[5] = target: Ubiquitin carboxyl-terminal hydrolase 1 (Homo sapiens) (UniProt O94782); assay: Inhibitors of USP1/UAF1: Pilot qHTS (AID 504865); conditions: purified USP1/UAF1, Ub-rhodamine cleavage fluorescence; series mostly up to 114 µM; also: nearly all actives have a fitted effect of over 35% in size; also: potency is read from the fitted curve at half-maximal effect;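 as to activity change, negative = inhibition: rhodamine fluorescence freed from ubiquitin-rhodamine substrate followed over time; top concentration of the series differs between compounds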
Chain of Ubiquitin carboxyl-terminal hydrolase 1 (Homo sapiens) (O94782 whole entry, looked up): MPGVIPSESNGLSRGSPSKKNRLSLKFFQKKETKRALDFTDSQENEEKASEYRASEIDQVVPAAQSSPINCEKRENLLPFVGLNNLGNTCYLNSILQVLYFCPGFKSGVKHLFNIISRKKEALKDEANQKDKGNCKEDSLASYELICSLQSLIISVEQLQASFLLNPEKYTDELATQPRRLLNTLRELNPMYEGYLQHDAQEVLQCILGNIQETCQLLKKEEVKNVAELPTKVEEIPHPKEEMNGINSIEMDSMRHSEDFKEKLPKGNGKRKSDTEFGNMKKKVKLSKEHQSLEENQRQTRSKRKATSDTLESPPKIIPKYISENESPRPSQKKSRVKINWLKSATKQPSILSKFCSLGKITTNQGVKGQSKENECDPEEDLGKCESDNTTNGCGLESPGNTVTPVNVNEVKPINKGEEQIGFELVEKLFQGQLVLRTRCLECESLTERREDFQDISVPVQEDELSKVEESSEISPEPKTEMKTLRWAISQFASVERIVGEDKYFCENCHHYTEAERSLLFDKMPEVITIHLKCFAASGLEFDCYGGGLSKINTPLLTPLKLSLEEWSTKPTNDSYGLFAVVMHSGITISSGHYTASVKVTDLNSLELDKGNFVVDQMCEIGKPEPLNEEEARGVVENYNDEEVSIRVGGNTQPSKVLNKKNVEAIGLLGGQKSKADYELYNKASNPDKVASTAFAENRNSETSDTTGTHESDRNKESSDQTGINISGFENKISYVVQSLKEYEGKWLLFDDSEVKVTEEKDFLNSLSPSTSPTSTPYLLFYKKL
How it was run: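 1nM USP1/UAF1 + cpd, 15 min RT; start w/ Ub-Rho 150nM final; kinetic FL 480/540 nm, 6 reads q60 s. Buffer 50mM HEPES pH 7.8, 0.5mM EDTA, 1mM TCEP, 0.01% Tween-20, 0.1 mg/ml BSA.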

[6] = target: DNA dC->dU-editing enzyme APOBEC-3G (Homo sapiens) (UniProt Q9HC16); assay: qHTS for inhibitors of Vif-A3G interactions: Validation (AID 588379); conditions: Vif-A3G protein interaction assay; series mostly up to 46.1 µM
Chain of DNA dC->dU-editing enzyme APOBEC-3G (Homo sapiens) (Q9HC16 whole entry, looked up): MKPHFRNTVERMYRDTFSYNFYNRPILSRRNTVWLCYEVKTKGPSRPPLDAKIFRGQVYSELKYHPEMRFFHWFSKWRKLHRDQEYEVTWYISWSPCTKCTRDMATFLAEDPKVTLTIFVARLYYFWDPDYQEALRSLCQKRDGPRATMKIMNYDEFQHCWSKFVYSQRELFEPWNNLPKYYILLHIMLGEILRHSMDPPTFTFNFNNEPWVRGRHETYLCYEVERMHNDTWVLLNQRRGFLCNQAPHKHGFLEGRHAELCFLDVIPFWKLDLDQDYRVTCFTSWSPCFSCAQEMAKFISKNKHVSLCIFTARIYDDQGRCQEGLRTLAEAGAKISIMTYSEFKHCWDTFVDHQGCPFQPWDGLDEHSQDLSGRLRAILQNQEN
How it was run: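 HeLa cells stably expressing Vif and A3G-eYFP, 700 cells/well, incubated overnight at 37 deg C, then exposed to compound overnight at 37 deg C. Inhibition of Vif-mediated degradation read as increased yellow fluorescence (Ex 488/Em 500-530) by laser-scanning cytometry.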

[7] = system: Zika virus NS2B-NS3 protease; assay: Primary screen GU AMC qHTS for Zika virus inhibitors (AID 1347154); conditions: Zika NS2B-NS3 unlinked protease, AMC fluorogenic substrate; series mostly up to 54.1 µM; also: nearly all actives have a fitted effect of over 70% in size
How it was run: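 Unlinked Zika NS2B hydrophilic domain–NS3 protease complex at 25 nM in 10 mM Tris-HCl pH 8.0, 0.01% Tween 20, with an AMC peptide substrate. Fluorescence change (340/450 nm) over 15 min at room temperature, normalized to controls, fitted to 4-parameter Hill.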

[8] = Primary qHTS for small molecule stabilizers of the endoplasmic reticulum resident proteome: Secreted ER Calcium Modulated Protein (SERCaMP) assay (AID 1508630); conditions: SH-SY5Y GLuc-SERCaMP (Gaussia luciferase released on ER calcium loss) secretion, thapsigargin, luminescence; series mostly up to 38.4 µM
How it was run: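 GLuc-SERCaMP-expressing SH-SY5Y cells, pretreated 16 h with compound, are challenged with thapsigargin to empty ER calcium stores; after 4 h, coelenterazine is added directly to the medium and luminescence is imaged.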

[9] = target: 3',5'-cyclic-AMP phosphodiesterase 4B (Homo sapiens) (UniProt Q07343); assay: qHTS Assay for Inhibitors of PDE-IV (AID 607; active = well fitted activation curve with a large enough effect in the main read-out, with a control signal flat, not every such curve was filed as active); conditions: HEK293 ACTOne CNG channel cells, membrane potential fluorescence; series mostly up to 22.9 µM
Chain of 3',5'-cyclic-AMP phosphodiesterase 4B (Homo sapiens) (Q07343 whole entry, looked up): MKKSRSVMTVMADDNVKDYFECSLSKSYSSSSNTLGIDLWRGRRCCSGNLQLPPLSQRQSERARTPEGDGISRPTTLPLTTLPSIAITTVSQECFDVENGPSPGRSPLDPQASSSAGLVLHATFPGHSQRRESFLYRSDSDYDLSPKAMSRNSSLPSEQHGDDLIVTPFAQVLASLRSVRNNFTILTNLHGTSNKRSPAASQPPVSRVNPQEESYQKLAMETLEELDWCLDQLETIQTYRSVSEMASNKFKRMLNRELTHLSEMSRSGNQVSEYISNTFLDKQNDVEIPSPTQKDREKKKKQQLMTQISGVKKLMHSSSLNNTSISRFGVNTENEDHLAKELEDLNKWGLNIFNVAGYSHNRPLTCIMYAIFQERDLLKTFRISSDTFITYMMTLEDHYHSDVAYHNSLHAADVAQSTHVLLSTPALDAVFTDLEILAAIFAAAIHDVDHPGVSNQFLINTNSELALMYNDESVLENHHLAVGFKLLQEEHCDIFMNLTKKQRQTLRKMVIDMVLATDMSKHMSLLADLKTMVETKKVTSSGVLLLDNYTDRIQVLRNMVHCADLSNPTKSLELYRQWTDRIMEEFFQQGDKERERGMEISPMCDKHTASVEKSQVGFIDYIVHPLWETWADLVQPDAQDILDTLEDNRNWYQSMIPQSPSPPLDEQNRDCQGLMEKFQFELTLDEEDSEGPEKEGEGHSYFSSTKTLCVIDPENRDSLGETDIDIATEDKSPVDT
How it was run: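 ACTOne HEK293 cells carry a modified cAMP-gated CNG channel and express endogenous PDE4; plated 1000 cells/well, compounds up to 22.9 uM final. Membrane-potential dye fluorescence (ex 535/em 590) was read; parental cells received 10 uM forskolin + 100 uM RO 20-1724.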

[10] = target: Cytochrome P450 2C19 (Homo sapiens) (UniProt P33261); assay: qHTS Assay for Inhibitors and Substrates of Cytochrome P450 2C19 (AID 899); conditions: recombinant CYP2C19, luciferin-H EGE luminescence; series mostly up to 57.1 µM; also: nearly all actives have a fitted effect of over 60% in size; also: potency is read from the fitted curve at half-maximal effect
Chain of Cytochrome P450 2C19 (Homo sapiens) (P33261 whole entry, looked up): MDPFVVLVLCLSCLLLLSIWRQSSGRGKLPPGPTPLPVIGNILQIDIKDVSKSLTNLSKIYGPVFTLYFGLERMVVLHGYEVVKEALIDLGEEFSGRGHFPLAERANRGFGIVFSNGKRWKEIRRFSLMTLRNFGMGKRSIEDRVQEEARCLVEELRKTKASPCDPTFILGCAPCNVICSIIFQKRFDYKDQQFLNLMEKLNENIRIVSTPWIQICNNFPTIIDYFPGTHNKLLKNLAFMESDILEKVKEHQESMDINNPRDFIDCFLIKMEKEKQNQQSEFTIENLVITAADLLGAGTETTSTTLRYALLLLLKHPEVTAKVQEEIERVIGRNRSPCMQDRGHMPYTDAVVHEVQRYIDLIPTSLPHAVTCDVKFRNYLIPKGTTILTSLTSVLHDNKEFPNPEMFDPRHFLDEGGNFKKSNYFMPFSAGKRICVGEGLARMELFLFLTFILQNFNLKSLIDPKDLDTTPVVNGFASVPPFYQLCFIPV
How it was run: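 5 nM human CYP2C19 with 10uM Luciferin-H EGE (at KM) in 50mM KPO4, compound preincubated 10 min at 37C, then NADPH regeneration for 60 min at 37C. Luciferin read by luminescence after detection reagent; normalized to 57uM ketoconazole as full inhibition.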

[11] = target: Cytochrome P450 2D6 (Homo sapiens) (UniProt P10635); assay: qHTS Assay for Inhibitors and Substrates of Cytochrome P450 2D6 (AID 891); conditions: recombinant CYP2D6, luciferin-ME EGE luminescence; series mostly up to 57.1 µM; also: nearly all actives have a fitted effect of over 60% in size; also: potency is read from the fitted curve at half-maximal effect;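 as to activity change, negative = inhibition: luciferin methyl ether substrate demethylated by CYP2D6 with NADPH regeneration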
Chain of Cytochrome P450 2D6 (Homo sapiens) (P10635 whole entry, looked up): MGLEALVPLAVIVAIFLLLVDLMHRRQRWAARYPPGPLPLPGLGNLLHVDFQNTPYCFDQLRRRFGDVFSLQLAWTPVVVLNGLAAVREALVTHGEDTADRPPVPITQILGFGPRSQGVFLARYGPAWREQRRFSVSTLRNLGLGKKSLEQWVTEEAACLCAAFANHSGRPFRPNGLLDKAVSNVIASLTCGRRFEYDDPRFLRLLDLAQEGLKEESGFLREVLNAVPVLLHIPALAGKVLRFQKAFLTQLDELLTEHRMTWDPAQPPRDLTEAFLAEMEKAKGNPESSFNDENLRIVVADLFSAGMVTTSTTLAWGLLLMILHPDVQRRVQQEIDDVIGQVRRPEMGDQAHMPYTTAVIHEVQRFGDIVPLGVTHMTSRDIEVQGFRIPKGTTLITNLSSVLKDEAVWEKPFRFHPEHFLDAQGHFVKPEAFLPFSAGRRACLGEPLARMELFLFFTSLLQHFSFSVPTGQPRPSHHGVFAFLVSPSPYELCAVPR
How it was run: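 Human CYP2D6 (5 nM) with 30 uM Luciferin-ME EGE (at Km) in 100 mM KPO4, compound preincubated 10 min, then NADPH regeneration system for 60 min at room temperature. Luciferin read by luminescence; normalized to 1.43 uM quinidine.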

[12] = target: Cytochrome P450 3A4 (Homo sapiens) (UniProt P08684); assay: qHTS Assay for Inhibitors and Substrates of Cytochrome P450 3A4 (AID 884); conditions: recombinant CYP3A4, Luciferin-PPXE luminescence; series mostly up to 57.1 µM; also: nearly all actives have a fitted effect of over 50% in size
Chain of Cytochrome P450 3A4 (Homo sapiens) (P08684 whole entry, looked up): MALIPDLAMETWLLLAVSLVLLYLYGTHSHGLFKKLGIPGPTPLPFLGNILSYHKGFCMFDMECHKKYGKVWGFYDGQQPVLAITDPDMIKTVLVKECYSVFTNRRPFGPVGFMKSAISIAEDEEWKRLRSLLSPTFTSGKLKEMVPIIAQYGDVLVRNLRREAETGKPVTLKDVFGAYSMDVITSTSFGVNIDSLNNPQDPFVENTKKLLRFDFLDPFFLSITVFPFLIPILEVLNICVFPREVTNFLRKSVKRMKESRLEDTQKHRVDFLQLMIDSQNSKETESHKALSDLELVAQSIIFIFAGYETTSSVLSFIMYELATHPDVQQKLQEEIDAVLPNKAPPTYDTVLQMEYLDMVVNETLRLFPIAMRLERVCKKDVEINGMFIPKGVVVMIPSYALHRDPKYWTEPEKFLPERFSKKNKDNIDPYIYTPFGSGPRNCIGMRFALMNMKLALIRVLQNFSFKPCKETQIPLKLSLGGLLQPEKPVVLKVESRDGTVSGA
How it was run: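 20 nM human CYP3A4 with 25 uM Luciferin-PPXE (at KM) in 200 mM KPO4, preincubated 10 min with compound; NADPH regeneration started a 60 min RT reaction. Luciferin detected by luminescence, normalized to 57 uM ketoconazole as full inhibition.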

[13] = target: Cytochrome P450 3A4 (Homo sapiens) (UniProt P08684); assay: qHTS Assay for Activators of Cytochrome P450 3A4 (AID 885); conditions: recombinant CYP3A4, Luciferin-PPXE luminescence, 60 min; series mostly up to 57.1 µM; also: nearly all actives have a fitted effect of over 65% in size; also: potency is read from the fitted curve at half-maximal effect
How it was run: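 20nM CYP3A4 + 25uM Luciferin-PPXE (=KM), 200mM KPO4; cpd 10 min RT; NADPH regen, 60 min RT; stop w/ detection buffer, 20 min; luminescence. Normalized to 57 uM ketoconazole.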

[14] = measured here: cell count channel max response
[15] = measured here: lipid channel max response

| SMILES | Potency [1] | Potency [2] | Potency [3] | activity change, negative = inhibition [4] | max response [4, 14] [%] | max response [4, 15] [%] | Potency [5] | Potency [6] | Potency [7] | Potency [8] | Potency [9] | Potency [10] | Potency [11] | Potency [12] | Potency [13] |
| --- | --- | --- | --- | --- | --- | --- | --- | --- | --- | --- | --- | --- | --- | --- | --- |
| COc1ccccc1N1CCN(CCCCN2C(=O)CCC2=O)CC1 | > 46 µM (inactive) | > 46 µM (inactive) | inactive | -4.36% (inactive) | -1.96 | -4.4 | inactive | inactive | inactive | inactive | – | – | – | – | – |
| C=CC1=C(C)C2=NC1=CC1=NC(=CC3=NC(=CC4=NC(=C2)C(C)=C4CCC(=O)O)C(CCC(=O)O)=C3C)C(C=C)=C1C.[Zn] | – | – | 0.794 µM [activator] (active) | -3.5% (inactive) | -8.49 | -12 | 44.7 µM (active) | inactive | inactive | inactive | inactive | inactive | – | – | – |
| N[C@H](C(=O)O)C1[C@H](C(=O)O)[C@H]1C(=O)O (stereo partly specified) | > 46 µM (inactive) | > 46 µM (inactive) | inactive | 1.13% (inactive) | -12.3 | -12.9 | inactive | – | inactive | inactive | inactive | – | 7.94 µM (active) | – | – |
| CCCN=C(N)NCCC[C@H](N)C(=O)O | > 46 µM (inactive) | > 46 µM (inactive) | inactive | -1.86% (inactive) | -18.5 | -20.5 | inactive | inactive | inactive | inactive | – | 2 µM (active) | 7.94 µM (active) | – | – |
| CC(C)(C)n1nc(-c2ccc(Cl)cc2)c2c(N)ncnc21 | – | – | – | – | – | – | – | – | inactive | inactive | – | – | – | – | – |
| CC(=O)O[C@H]1C[C@H]2CC[C@@H]3[C@H]4C[C@@H]([N+]5(C)CCCCC5)[C@@H](OC(C)=O)[C@]4(C)CC[C@@H]3[C@@]2(C)C[C@@H]1[N+]1(C)CCCCC1 | > 46 µM (inactive) | > 46 µM (inactive) | inactive | -5.08% (inactive) | -19.7 | -24.4 | – | inactive | inactive | inactive | inactive | – | – | – | – |
| NC1(C(=O)O)CC(C(=O)O)C1 (stereo unspecified) | > 46 µM (inactive) | > 46 µM (inactive) | inactive | 5.41% (inactive) | 2.35 | 10.2 | inactive | inactive | inactive | inactive | inactive | – | – | inactive | – |
| Cc1cc(C(=O)O)ccc1[C@H](N)C(=O)O | > 46 µM (inactive) | – | inactive | 1.88% (inactive) | 7.87 | 9.03 | inactive | inactive | inactive | inactive | – | – | – | – | – |
| O=C1CC[C@H](C(=O)O)N1 | – | – | – | – | – | – | – | – | inactive | inactive | – | – | – | – | – |
| O[C@@H](c1ccccc1)C1CCN(CCc2ccccc2)CC1 | > 46 µM (inactive) | > 46 µM (inactive) | inactive | 3% (inactive) | 5.72 | 10.3 | – | inactive | inactive | inactive | – | – | – | inactive | 15.8 µM (active) |
| N[C@@](C(=O)O)(c1ccc(P(=O)(O)O)cc1)C1CC1 | > 46 µM (inactive) | > 46 µM (inactive) | inactive | -7.82% (inactive) | 3.93 | -1.11 | – | – | inactive | inactive | – | – | – | – | – |
| CCCCCC(=O)O[C@H](CC(=O)O)C[N+](C)(C)C | > 46 µM (inactive) | > 46 µM (inactive) | inactive | 1.82% (inactive) | 0.652 | 2.66 | – | – | inactive | inactive | – | – | – | – | – |
| CC(=O)NCC(=O)N[C@H](CCC(=O)O)C(=O)O (HELM PEPTIDE1{[ac].G.[dE]}$$$$V2.0) | > 46 µM (inactive) | > 46 µM (inactive) | inactive | 3.36% (inactive) | 6.18 | 9.84 | inactive | inactive | inactive | inactive | inactive | – | – | – | – |
| CCN(CC)CC1CCN(c2ncc3ncnc(Nc4ccc(F)c(Cl)c4)c3n2)CC1 | – | – | – | – | – | – | – | – | inactive | inactive | – | – | – | – | – |
| Cc1ncc2c(c1O)COP(=O)(O)OC2 | > 46 µM (inactive) | > 46 µM (inactive) | inactive | 0.354% (inactive) | -3.73 | -4.32 | inactive | inactive | inactive | inactive | inactive | – | – | – | – |
| O=C(Nc1ccccc1)N[C@H]1C[C@H](C(=O)O)Nc2cc(Cl)cc(Cl)c21 | – | > 46 µM (inactive) | – | 6.02% (inactive) | -4.62 | 0.745 | – | inactive | inactive | inactive | inactive | – | – | – | inactive |
| CSc1nc(N)c2ncn([C@H]3O[C@H](COP(=O)(O)OP(=O)(O)OP(=O)(O)O)[C@@H](O)[C@@H]3O)c2n1 | > 46 µM (inactive) | > 46 µM (inactive) | inactive | 4.02% (inactive) | -2.91 | 1.82 | – | inactive | inactive | inactive | inactive | inactive | inactive | inactive | – |

From PubChem BioAssay (NCATS)
